# Records with an inconclusive call do not appear. Active and inactive are the calls of the source. How the source made its calls: active means hit-call score of the fitted dose curve at least 0.9, where 1 is the maximum; inconclusive means response in the unintended direction; inactive means score below 0.9.
# What was measured:
# [1] = molecular target: human Opioid Receptor Delta 1 (Opiate D1), OPRD1 (gene 4985) (UniProt P41143); assay: NVS_GPCR_hOpiate_D1: NovaScreen (NVS) G Protein-Coupled Receptor Assay for human Opioid Receptor Delta 1 (Opiate D1) (AID 2283280)
# How it was run: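 Membrane preparations from CHO cells bearing the human receptor were incubated 1 h with test chemical, and bound radioligand was counted after filtration. Actives from 25 uM duplicate screening were retested in concentration-response.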
# [2] = molecular target: human Purinergic Receptor P2Y, P2RY1 (gene 5028) (UniProt P47900); assay: NVS_GPCR_hPY2: NovaScreen (NVS) G Protein-Coupled Receptor Assay for human Purinergic Receptor P2Y (AID 2283281)
# How it was run: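 Filtration scintillation readout of radioligand displacement on U937 extract, measured 1 h post-dosing. Single 25 uM duplicate screen, then singleton concentration series to 50 uM for chemicals passing threshold; DMSO as baseline.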
# [3] = molecular target: human Thromboxane A2 Receptor (TXA2), TBXA2R (gene 6915) (UniProt P21731); assay: NVS_GPCR_hTXA2: NovaScreen (NVS) G Protein-Coupled Receptor Assay for human Thromboxane A2 Receptor (TXA2) (AID 2283282);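 further: actives reduce bound radioligand signal relative to DMSO baseline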
# How it was run: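 Screening ran at 25 uM in duplicate, with concentration series for confirmed actives. Each test measures radioligand binding to human platelet protein after 1 h, cell-free, using filter-based scintillation detection of signal loss relative to DMSO.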
# [4] = molecular target: mouse Cholecystokinin, CCK1 Receptor (CCKA), Cckar (gene 12425) (UniProt O08786); assay: NVS_GPCR_mCCKAPeripheral: NovaScreen (NVS) G Protein-Coupled Receptor Assay for mouse Cholecystokinin, CCK1 Receptor (CCKA) (AID 2283285)
# How it was run: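 Chemicals were first screened in duplicate at 25 uM, with those meeting threshold (e.g., 30% inhibition) retested in singleton concentration series to 50 uM maximum. Binding of radioligand to mouse pancreatic membranes was read after 2 h by filtration and scintillation counting.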
# [5] = system: 5-hydroxytryptamine receptor 2C (pig); assay: NVS_GPCR_p5HT2C: NovaScreen (NVS) G Protein-Coupled Receptor Assay for pig Serotonin, 5-Hydroxytryptamine Receptor 2C (5HT2C) (AID 2283288)
# How it was run: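 Radioligand displacement on membranes from pig choroid plexus, detected by filter scintillation counting after 1 h. Tested first at a single 25 uM in duplicate, then in concentration-response for actives; DMSO served as baseline.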
# [6] = molecular target: human Opioid Receptor Mu (Opiate Mu), OPRM1 (gene 4988) (UniProt P35372); assay: NVS_GPCR_hOpiate_mu: NovaScreen (NVS) G Protein-Coupled Receptor Assay for human Opioid Receptor Mu (Opiate Mu) (AID 2283290);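 further: hits lower bound tracer signal versus DMSO meaning displacement of the ligand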
# How it was run: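 Radioligand displacement binding on membranes from CHO cells expressing the receptor, 2.5 h after dosing, filter-based scintillation counting; loss of signal vs DMSO baseline. Screened in duplicate at 25 uM, actives then run in concentration series.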
# [7] = molecular target: Muscarinic acetylcholine receptor M5 (Homo sapiens) (UniProt P08912); assay: NVS_GPCR_hM5: NovaScreen (NVS) G Protein-Coupled Receptor Assay for human Muscarinic, M5 Receptor (AID 2283275)
# How it was run: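 Chemicals passing a primary duplicate screen at 25 uM were run as singleton concentration series, maximum 50 uM. Displacement of a specific radioligand from CHO-extracted receptor was read by filter scintillation after 1 h, relative to DMSO.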
# [8] = molecular target: human Neurokinin, NK2 Receptor, TACR2 (gene 6865) (UniProt P21452); assay: NVS_GPCR_hNK2: NovaScreen (NVS) G Protein-Coupled Receptor Assay for human Neurokinin, NK2 Receptor (AID 2283278);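 further: actives reduce bound radioligand signal relative to DMSO baseline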
# How it was run: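 Radioligand binding on membranes from CHO cells expressing receptor, filter-based scintillation read 4 h after dosing. Initial duplicate screen at 25 uM, actives in concentration series; loss of signal versus DMSO.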
# [9] = molecular target: human Leukotriene B4 Receptor 1 (LTB4-BLT1), LTB4R (gene 1241) (UniProt Q15722); assay: NVS_GPCR_hLTB4_BLT1: NovaScreen (NVS) G Protein-Coupled Receptor Assay for human Leukotriene B4 Receptor 1 (LTB4-BLT1) (AID 2283271)
# How it was run: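 Cell-free human neutrophil receptor preparation, 1 h exposure, radioligand binding read by filter scintillation counting. Single 25 uM duplicate screen, then concentration series topping at 50 uM; binding loss scored against DMSO baseline.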
# [10] = molecular target: Muscarinic acetylcholine receptor M3 (Homo sapiens) (UniProt P20309); assay: NVS_GPCR_hM3: NovaScreen (NVS) G Protein-Coupled Receptor Assay for human Muscarinic, M3 Receptor (AID 2283272)
# How it was run: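 Radioligand displacement binding on human M3 receptor in CHO-derived membranes, 1 h incubation, filter-based scintillation counting. Primary screen in duplicate at 25 uM; actives followed up in concentration series; loss of signal versus DMSO.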
# [11] = molecular target: human Muscarinic, M4 Receptor, CHRM4 (gene 1132) (UniProt P08173); assay: NVS_GPCR_hM4: NovaScreen (NVS) G Protein-Coupled Receptor Assay for human Muscarinic, M4 Receptor (AID 2283274)
# How it was run: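 Filter-based scintillation counting of radioligand bound to CHO-expressed human M4 preparations after 1 h; loss of signal fitted versus DMSO. Initial duplicate testing at 25 uM, concentration-response follow-up for actives.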
# [12] = molecular target: rat Adrenergic, Alpha 1, Non-selective Receptor (Adra1), Adra1a (gene 29412) (UniProt P43140); assay: NVS_GPCR_rAdra1_NonSelective: NovaScreen (NVS) G Protein-Coupled Receptor Assay for rat Adrenergic, Alpha 1, Non-selective Receptor (Adra1) (AID 2283289)
# How it was run: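 Chemicals first screened in duplicate at 25 uM, then actives tested in concentration series up to 50 uM. Binding measured as displacement of radioligand from rat forebrain membrane receptors, 1 h, filtration with scintillation readout; DMSO baseline.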
# [13] = molecular target: human Neuropeptide Receptor Y1 (NPY1), NPY1R (gene 4886) (UniProt P25929); assay: NVS_GPCR_hNPY1: NovaScreen (NVS) G Protein-Coupled Receptor Assay for human Neuropeptide Receptor Y1 (NPY1) (AID 2283276)
# How it was run: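 Displacement of specific radioligand from NPY1 receptor of SK-N-MC origin, read by filtration and scintillation after 1 h. Compounds first tested at 25 uM in duplicate, then actives in concentration series; signal loss relative to DMSO.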
# [14] = molecular target: Muscarinic acetylcholine receptor M2 (Homo sapiens) (UniProt P08172); assay: NVS_GPCR_hM2: NovaScreen (NVS) G Protein-Coupled Receptor Assay for human Muscarinic, M2 Receptor (AID 2283273)
# How it was run: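 Filter-based radiodetection read bound radioligand 1 h after dosing CHO-derived membrane protein. Single-concentration duplicates (25 uM) first, then concentration-response for actives; signal loss versus DMSO scored.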
# [15] = molecular target: human Orphanin, Opioid Related Nociceptin Receptor 1 (ORL1), OPRL1 (gene 4987) (UniProt P41146); assay: NVS_GPCR_hORL1: NovaScreen (NVS) G Protein-Coupled Receptor Assay for human Orphanin, Opioid Related Nociceptin Receptor 1 (ORL1) (AID 2283283)
# How it was run: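 Cell-free binding using HEK293-derived receptor protein: radioligand displacement measured by filter scintillation 1 hour after dosing. Primary testing at 25 uM in duplicate, followed by singleton concentration series up to 50 uM; DMSO served as negative control.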
# [16] = system: rabbit Platelet Activating Factor Receptor (PAF), gene 100354046; assay: NVS_GPCR_rabPAF: NovaScreen (NVS) G Protein-Coupled Receptor Assay for rabbit Platelet Activating Factor Receptor (PAF) (AID 2283287)
# How it was run: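 Rabbit platelet membrane preparation; radioligand displacement read by filter-based scintillation counting 1 h after dosing, loss of signal versus DMSO. Primary screen in duplicate at 25 uM, actives followed up in concentration series.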
# [17] = molecular target: rat Serotonin, 5-Hydroxytryptamine Receptor 1 (5HT1), Non-Selective Binding, Htr1a (gene 24473) (UniProt P19327); assay: NVS_GPCR_r5HT1_NonSelective: NovaScreen (NVS) G Protein-Coupled Receptor Assay for rat Serotonin, 5-Hydroxytryptamine Receptor 1 (5HT1), Non-Selective Binding (AID 2283286)
# How it was run: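 Binding of a radioligand to rat cortex membranes is read by filtration and scintillation counting after 1 h. Compounds were screened at 25 uM in duplicate. Actives were then titrated to a top of 50 uM. DMSO is the baseline.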
# [18] = molecular target: human Neurotensin Receptor (NTS), NTSR1 (gene 4923) (UniProt P30989); assay: NVS_GPCR_hNTS: NovaScreen (NVS) G Protein-Coupled Receptor Assay for human Neurotensin Receptor (NTS) (AID 2283279)
# How it was run: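 Compounds competed with a radiolabelled ligand for binding to CHO-derived human neurotensin receptor; bound signal counted after filtration, 1 h. Screened first at a single concentration of 25 uM in duplicate, then concentration series to 50 uM maximum for actives.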
# [19] = molecular target: human Vasopressin 1A Receptor (V1A), AVPR1A (gene 552) (UniProt P37288); assay: NVS_GPCR_hV1A: NovaScreen (NVS) G Protein-Coupled Receptor Assay for human Vasopressin 1A Receptor (V1A) (AID 2283284)
# How it was run: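 Single-concentration duplicate screen at 25 uM, with concentration-response follow-up (top 50 uM) for actives. The assay measured displacement of a radioligand from human platelet-derived receptor after 1.5 h, detected by filtration and scintillation counting.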
# Sequence of human Neurokinin, NK2 Receptor, TACR2 (gene 6865) (P21452 whole entry, looked up): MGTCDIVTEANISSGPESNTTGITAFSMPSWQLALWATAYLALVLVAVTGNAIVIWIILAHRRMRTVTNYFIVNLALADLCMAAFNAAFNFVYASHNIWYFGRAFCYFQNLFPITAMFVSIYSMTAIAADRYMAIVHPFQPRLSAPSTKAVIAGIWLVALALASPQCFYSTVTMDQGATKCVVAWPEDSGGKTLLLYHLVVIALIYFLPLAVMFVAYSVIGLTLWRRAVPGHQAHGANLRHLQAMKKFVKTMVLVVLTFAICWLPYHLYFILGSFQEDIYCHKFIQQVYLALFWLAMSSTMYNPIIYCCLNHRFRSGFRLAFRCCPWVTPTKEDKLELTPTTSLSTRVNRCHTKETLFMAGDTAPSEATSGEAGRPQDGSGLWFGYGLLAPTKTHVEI
# Sequence of human Thromboxane A2 Receptor (TXA2), TBXA2R (gene 6915) (P21731 whole entry, looked up): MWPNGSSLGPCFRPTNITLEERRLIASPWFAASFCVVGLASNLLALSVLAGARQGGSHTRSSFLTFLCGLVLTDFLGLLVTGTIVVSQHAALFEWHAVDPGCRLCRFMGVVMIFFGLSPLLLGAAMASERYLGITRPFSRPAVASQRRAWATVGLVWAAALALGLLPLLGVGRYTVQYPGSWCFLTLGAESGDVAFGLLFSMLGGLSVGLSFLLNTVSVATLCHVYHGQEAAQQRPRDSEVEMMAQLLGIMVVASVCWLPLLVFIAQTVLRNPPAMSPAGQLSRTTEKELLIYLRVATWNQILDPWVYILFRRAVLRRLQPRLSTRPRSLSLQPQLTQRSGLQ
# Sequence of human Opioid Receptor Mu (Opiate Mu), OPRM1 (gene 4988) (P35372 whole entry, looked up): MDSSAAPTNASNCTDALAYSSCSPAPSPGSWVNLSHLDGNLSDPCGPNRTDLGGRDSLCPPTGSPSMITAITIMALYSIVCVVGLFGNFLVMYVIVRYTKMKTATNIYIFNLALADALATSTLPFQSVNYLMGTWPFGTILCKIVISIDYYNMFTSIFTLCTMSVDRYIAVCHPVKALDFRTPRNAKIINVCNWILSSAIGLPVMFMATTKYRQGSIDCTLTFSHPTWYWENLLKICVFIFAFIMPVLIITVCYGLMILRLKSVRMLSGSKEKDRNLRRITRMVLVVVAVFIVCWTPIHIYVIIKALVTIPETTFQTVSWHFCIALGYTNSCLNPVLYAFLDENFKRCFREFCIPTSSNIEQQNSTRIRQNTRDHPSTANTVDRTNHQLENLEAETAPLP
# Sequence of human Purinergic Receptor P2Y, P2RY1 (gene 5028) (P47900 whole entry, looked up): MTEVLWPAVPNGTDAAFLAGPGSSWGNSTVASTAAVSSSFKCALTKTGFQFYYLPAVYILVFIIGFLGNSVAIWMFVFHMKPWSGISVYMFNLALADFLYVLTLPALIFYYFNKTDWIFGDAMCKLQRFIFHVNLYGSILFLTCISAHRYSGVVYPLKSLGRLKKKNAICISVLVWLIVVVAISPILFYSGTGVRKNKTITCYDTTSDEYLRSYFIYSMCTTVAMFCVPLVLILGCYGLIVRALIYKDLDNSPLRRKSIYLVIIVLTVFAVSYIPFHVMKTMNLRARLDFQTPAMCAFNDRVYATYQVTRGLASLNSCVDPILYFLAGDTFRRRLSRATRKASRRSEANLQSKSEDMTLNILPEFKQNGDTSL
# Sequence of Muscarinic acetylcholine receptor M5 (Homo sapiens) (P08912 whole entry, looked up): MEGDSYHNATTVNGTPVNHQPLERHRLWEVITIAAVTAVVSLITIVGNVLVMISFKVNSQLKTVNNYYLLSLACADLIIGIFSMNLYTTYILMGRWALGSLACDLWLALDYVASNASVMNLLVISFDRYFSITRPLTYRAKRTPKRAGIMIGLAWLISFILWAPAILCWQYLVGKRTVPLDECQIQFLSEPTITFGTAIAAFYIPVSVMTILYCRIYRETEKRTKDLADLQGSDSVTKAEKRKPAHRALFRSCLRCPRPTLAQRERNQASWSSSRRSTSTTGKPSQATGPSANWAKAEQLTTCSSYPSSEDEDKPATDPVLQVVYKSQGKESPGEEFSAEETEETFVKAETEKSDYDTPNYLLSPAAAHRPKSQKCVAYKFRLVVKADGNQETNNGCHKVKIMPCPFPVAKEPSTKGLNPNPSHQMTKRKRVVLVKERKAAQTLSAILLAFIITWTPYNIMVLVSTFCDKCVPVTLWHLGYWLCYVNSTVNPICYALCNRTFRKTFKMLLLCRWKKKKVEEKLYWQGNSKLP
# Sequence of human Opioid Receptor Delta 1 (Opiate D1), OPRD1 (gene 4985) (P41143 whole entry, looked up): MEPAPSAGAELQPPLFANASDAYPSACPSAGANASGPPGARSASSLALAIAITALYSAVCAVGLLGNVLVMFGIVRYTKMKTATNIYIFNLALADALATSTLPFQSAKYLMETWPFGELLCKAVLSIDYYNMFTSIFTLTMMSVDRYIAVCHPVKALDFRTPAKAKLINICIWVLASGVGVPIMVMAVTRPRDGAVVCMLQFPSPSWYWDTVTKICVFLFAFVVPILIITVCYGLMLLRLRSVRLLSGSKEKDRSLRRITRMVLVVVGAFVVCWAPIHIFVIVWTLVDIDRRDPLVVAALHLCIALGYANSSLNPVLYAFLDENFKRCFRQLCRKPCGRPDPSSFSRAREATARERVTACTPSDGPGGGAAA
# Sequence of rat Adrenergic, Alpha 1, Non-selective Receptor (Adra1), Adra1a (gene 29412) (P43140 whole entry, looked up): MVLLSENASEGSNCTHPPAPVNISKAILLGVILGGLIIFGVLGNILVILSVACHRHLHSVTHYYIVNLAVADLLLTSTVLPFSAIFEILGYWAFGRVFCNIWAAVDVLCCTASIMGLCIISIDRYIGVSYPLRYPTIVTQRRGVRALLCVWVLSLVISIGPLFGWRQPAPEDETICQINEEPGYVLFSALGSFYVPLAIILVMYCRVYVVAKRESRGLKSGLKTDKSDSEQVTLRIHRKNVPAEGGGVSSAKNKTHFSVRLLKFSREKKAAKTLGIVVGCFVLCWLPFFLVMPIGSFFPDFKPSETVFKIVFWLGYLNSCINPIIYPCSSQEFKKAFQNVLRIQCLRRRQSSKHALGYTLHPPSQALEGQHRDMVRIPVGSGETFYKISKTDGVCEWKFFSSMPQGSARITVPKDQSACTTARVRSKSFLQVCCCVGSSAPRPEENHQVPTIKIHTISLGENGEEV
# Sequence of Muscarinic acetylcholine receptor M3 (Homo sapiens) (P20309 whole entry, looked up): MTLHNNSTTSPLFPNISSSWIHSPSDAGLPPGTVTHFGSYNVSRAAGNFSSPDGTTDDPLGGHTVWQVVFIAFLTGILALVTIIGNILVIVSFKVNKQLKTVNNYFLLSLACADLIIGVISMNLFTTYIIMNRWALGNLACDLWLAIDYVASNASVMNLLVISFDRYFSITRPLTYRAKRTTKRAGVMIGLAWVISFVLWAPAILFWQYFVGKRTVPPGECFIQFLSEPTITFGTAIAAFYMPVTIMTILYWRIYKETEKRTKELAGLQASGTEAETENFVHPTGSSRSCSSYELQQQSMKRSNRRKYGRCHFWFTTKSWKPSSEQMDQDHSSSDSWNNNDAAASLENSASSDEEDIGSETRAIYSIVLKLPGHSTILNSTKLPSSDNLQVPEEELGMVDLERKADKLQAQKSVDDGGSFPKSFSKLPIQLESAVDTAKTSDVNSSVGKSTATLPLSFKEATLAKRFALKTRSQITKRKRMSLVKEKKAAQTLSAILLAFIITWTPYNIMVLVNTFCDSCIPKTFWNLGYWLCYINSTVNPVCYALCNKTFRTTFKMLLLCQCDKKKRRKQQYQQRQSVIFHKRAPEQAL
# Sequence of human Muscarinic, M4 Receptor, CHRM4 (gene 1132) (P08173 whole entry, looked up): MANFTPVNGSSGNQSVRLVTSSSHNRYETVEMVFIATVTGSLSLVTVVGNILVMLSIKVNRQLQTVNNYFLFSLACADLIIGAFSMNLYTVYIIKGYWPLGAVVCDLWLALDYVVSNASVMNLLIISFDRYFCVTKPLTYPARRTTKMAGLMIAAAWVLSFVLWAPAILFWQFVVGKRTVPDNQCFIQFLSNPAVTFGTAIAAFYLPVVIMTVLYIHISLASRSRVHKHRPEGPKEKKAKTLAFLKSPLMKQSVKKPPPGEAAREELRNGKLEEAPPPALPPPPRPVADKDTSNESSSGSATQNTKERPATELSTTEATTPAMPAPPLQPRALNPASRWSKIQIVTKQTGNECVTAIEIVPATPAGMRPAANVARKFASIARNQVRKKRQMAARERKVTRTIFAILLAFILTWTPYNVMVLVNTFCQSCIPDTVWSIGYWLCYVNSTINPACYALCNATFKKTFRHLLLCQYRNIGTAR
# Sequence of mouse Cholecystokinin, CCK1 Receptor (CCKA), Cckar (gene 12425) (O08786 whole entry, looked up): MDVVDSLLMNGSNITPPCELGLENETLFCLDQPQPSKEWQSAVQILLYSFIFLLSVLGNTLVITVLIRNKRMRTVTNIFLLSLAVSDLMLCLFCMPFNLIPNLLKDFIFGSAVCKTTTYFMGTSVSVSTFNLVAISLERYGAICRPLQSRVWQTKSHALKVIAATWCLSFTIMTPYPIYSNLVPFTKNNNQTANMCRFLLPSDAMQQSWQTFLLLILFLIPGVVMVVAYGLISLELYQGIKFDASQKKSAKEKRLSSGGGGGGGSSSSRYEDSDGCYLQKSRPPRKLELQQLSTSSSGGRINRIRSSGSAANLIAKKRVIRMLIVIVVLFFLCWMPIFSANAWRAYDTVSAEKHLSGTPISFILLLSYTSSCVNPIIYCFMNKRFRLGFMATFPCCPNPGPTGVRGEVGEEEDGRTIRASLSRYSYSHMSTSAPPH
# Sequence of Muscarinic acetylcholine receptor M2 (Homo sapiens) (P08172 whole entry, looked up): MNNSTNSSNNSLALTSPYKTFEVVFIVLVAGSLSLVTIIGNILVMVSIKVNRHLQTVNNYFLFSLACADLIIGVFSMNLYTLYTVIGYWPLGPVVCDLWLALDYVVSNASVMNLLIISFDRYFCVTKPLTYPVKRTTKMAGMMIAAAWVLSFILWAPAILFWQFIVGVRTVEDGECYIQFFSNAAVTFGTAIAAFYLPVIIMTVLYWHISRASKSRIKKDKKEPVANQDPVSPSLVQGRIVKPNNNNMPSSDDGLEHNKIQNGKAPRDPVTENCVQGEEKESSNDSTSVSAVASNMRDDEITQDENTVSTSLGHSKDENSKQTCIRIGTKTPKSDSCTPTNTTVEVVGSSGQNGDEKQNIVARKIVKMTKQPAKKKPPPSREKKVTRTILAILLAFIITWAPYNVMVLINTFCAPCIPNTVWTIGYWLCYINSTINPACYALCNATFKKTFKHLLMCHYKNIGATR
smiles,measurement,setting,value
NC(=O)N1C(=O)C(C(=O)c2cc(Cl)cs2)c2cc(F)c(Cl)cc21 (stereo not given),outcome,[1],inactive
same,outcome,[2],inactive
same,AC50,[3],0.961 µM (active)
same,outcome,[4],inactive
same,outcome,[5],inactive
same,outcome,[6],inactive
Cc1oc(-c2ccccc2)nc1CCOc1ccc(C[C@H](Nc2ccccc2C(=O)c2ccccc2)C(=O)O)cc1,outcome,[7],inactive
same,outcome,[8],inactive
same,AC50,[1],12.8 µM (active)
same,AC50,[3],3.52 µM (active)
same,outcome,[6],inactive
C#C[C@]1(O)CC[C@H]2[C@@H]3CCC4=CC(=O)CC[C@@H]4[C@H]3CC[C@@]21C,outcome,[8],inactive
same,outcome,[2],inactive
O=c1c(-c2ccc(O)cc2)coc2cc(O)ccc12,outcome,[9],inactive
CCCCCCCCCCCCc1ccccc1S(=O)(=O)O,AC50,[10],41 µM (active)
same,AC50,[11],33.5 µM (active)
same,AC50,[7],17.2 µM (active)
same,AC50,[8],38 µM (active)
same,AC50,[1],7.58 µM (active)
same,AC50,[2],12.3 µM (active)
same,AC50,[3],12.1 µM (active)
same,AC50,[12],38.7 µM (active)
same,AC50,[6],15.1 µM (active)
O=C(OCCOCCOC(=O)c1ccccc1)c1ccccc1,outcome,[7],inactive
same,outcome,[8],inactive
O=[N+]([O-])c1ccc(O)cc1,outcome,[5],inactive
Oc1cccc(O)c1,outcome,[13],inactive
CCCOC(=O)c1ccc(O)cc1,outcome,[5],inactive
CC(C)(C)c1ccc(O)c(C(C)(C)C)c1,outcome,[6],inactive
CC[C@H](C)[C@@H](C(=O)O)n1sc2ccccc2c1=O,outcome,[1],inactive
same,outcome,[3],inactive
CCC(=C(c1ccc(O)cc1)c1ccc(OCCN(C)C)cc1)c1ccccc1,outcome,[14],inactive
same,AC50,[7],2.52 µM (active)
same,outcome,[15],inactive
same,AC50,[4],0.808 µM (active)
same,AC50,[16],4.17 µM (active)
same,AC50,[6],3.93 µM (active)
CN1CCN(c2ccccc2/C=C2\SCCN(c3ccc(Cl)c(Cl)c3)C2=O)CC1,AC50,[8],6.97 µM (active)
same,AC50,[17],0.626 µM (active)
same,AC50,[5],0.748 µM (active)
NC(=O)N(O)[C@@H]1C=C[C@H](Oc2cccc(Oc3ccc(F)cc3)c2)C1,outcome,[10],inactive
same,AC50,[11],25 µM (active)
same,outcome,[7],inactive
same,outcome,[8],inactive
same,AC50,[18],8.13 µM (active)
same,outcome,[12],inactive
same,outcome,[6],inactive
CC[C@H](c1ccc(O)cc1)[C@@H](CC)c1ccc(O)cc1,AC50,[1],8.04 µM (active)
same,AC50,[6],1.1 µM (active)
Oc1cc2ccccc2c2ccccc12,outcome,[8],inactive
same,AC50,[5],0.848 µM (active)
Cc1cc(CCN2CCN(c3nsc4ccccc34)CC2)cc2c1NC(=O)CC2(C)C,AC50,[8],5.07 µM (active)
same,AC50,[5],0.00247 µM (active)
CCCCCCCCC(=O)O,AC50,[19],5.76 µM (active)
same,outcome,[12],inactive

# — PubChem BioAssay (EPA / NIEHS)
